Measurements taken from PubChem BioAssay AID1063 (University of Pittsburgh Molecular Library Screening Center, 2008).
About 18,000 (9%) of roughly 200,000 compounds were called active. The sample as a whole holds a higher share of actives than the screen did. Values without a mark were called inactive. Cut-off read from the data, not from the text of the source: active = inhibition above about 50%; inactive = the rest.

Experiment: Leishmania major promastigote growth inhibition, primary screen (AID 1063);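 note: promastigotes grown with compound for 44 hours at 28 °C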
Conditions: Leishmania major promastigotes, resazurin fluorescence viability; at 10 µM; hits give high values

Point of comparison: `COc1cc(NC(=O)CSc2nnc3ccc(-c4ccncc4)nn23)cc(OC)c1`, inhibition -2.79%. Against it:
- CCOC(=O)C1(C)NC(c2ccco2)C2C(=O)N(c3ccccc3)C(=O)C21 (stereo unspecified) — lower, -8.75%
- COc1cc(NC(=S)NCc2ccc(S(N)(=O)=O)cc2)cc(OC)c1 — higher, 11.8%
- CC1Cc2ccccc2N1C(=O)CSc1nnc(C2CC2)n1C (stereo unspecified) — higher, 14.8%
- Cn1c(SCC(=O)OC2CCCCC2)nnc1-c1ccc(S(=O)(=O)N2CCCC2)cc1 — higher, -0.74%
- O=C(Nc1ccc(N2CCN(C(=O)c3cccs3)CC2)cc1)c1cccnc1Cl — higher, 16.4%
- CCOc1ccccc1/C=N/NC(=O)CNC(=O)COc1ccccc1 — higher, -1.93%
- N#C/C=C(/c1ccc(F)cc1)N1CCOCC1 — higher, 1.16%
- Cc1cc(C)n2nc(SCC(N)=O)nc2n1 — higher, 4.1%
- COc1ccc(S(=O)(=O)N2CCCCC2)cc1Br — higher, -0.43%
- CCCCn1c(=S)[nH]c2ccccc2c1=O — higher, -2.23%
- COC(=O)C(C(=O)Nc1cccc(Cl)c1C)C1CCCC1 (stereo unspecified) — higher, -0.21%
- Cc1ccc(OCCCC(=O)NC(C)c2ccccc2)c(C)c1 (stereo unspecified) — higher, 11.7%
- CCC(CC)c1nnc(NC(=O)c2nn(C)c(=O)c3ccccc23)s1 — higher, 8.15%
- N#Cc1c(C(F)(F)F)cc(-c2ccc(Cl)cc2)nc1SCC(=O)O — lower, -6.26%
- COCCCNC(=O)/C=C/c1ccc(OCc2c(F)cccc2Cl)cc1 — higher, 16%
- O=C(/C=C/c1ccc(OCc2c(F)cccc2Cl)cc1)N1CCOCC1 — higher, 35.5%
- COc1ccccc1-n1ccnc1SCC(=O)NC(C)(C)C — higher, -1.52%
- COC(=O)c1ccc(CSc2nnc(N)s2)o1 — lower, -5.93%
- CCC(c1nnnn1Cc1ccco1)N(CCc1ccccc1)Cc1cc2cccc(C)c2[nH]c1=O (stereo unspecified) — higher, 39.7%
- CCC(c1nnnn1Cc1ccco1)N(Cc1cc2cc(OC)ccc2[nH]c1=O)C1CCCCC1 (stereo unspecified) — higher, 49.5%
- CN(C)c1ccc(C(CC(=O)O)C(=O)O)cc1 (stereo unspecified) — lower, -3.91%
- Cc1cccc(NC(=O)c2nnn(-c3cccc(C(F)(F)F)c3)c2N)c1 — higher, 3.89%
- Cc1ncn(C23CC4CC(CC(O)(C4)C2)C3)n1 — lower, -5.82%
- O=S(=O)(c1ccccc1)c1nc(-c2ccccc2F)oc1NCc1cccnc1 — higher, 0.99%
- CC(CC(=O)O)CC(=O)NNC(=O)c1cccc(Br)c1 (stereo unspecified) — lower, -4.63%
- CCCCC(NC(=O)c1cccc(Br)c1)C(=O)O (stereo unspecified) — higher, 21.1%
- COc1ccc(C)cc1-n1nnnc1SCc1nc2ccccc2c(=O)[nH]1 — higher, 2.27%
- Cc1nc(-c2ccc(Cl)cc2)sc1C(=O)CBr — lower, -12.4%
- CCCn1c(=S)[nH]c2ccc(C(F)(F)F)cc21 — higher, -2.71%
- CCCC(=O)OCC(=O)Nc1cc(Cl)ccc1[N+](=O)[O-] — lower, -6.12%
- COc1ccc(OC)c(Nc2nc(-c3ccc(O)c(O)c3)cs2)c1 — higher, 20.7%
- Cc1[nH]c2ccccc2c1-c1ccc(Cl)nn1 — higher, -2.46%
- COC(=O)C(NS(=O)(=O)c1ccc(F)cc1)c1ccccc1 (stereo unspecified) — higher, -1.84%
- CS/C(=C\[N+](=O)[O-])Nc1ccc(C)cc1 — higher, -1.56%
- CCc1nnc(NC(=O)c2cccc(S(=O)(=O)N(C)c3ccc(OC)cc3)c2)s1 — higher, -0.19%
- O=C(Cc1ccccc1)NC(=S)Nc1ccc(N2CCCCC2)cc1 — lower, -9.12%
- COc1ccc(-n2c(C)cc(C(=O)CSc3nnc(-c4cccs4)o3)c2C)cc1 — lower, -4.2%
- Cc1ccc(-n2c(C)cc(C(=O)CN3C(=O)C(=O)N(C4CCCC4)C3=O)c2C)cc1 — lower, -5.85%
- Cc1nn(-c2ccc([N+](=O)[O-])cc2)c(N)c1-c1ccccc1 — lower, -4.1%
- CC(C)(C)NC(=O)NC(=O)COC(=O)Cc1c(F)cccc1Cl — higher, 2.42%
- O=C(CSc1cccc[n+]1[O-])NCCCc1ccccc1 — higher, 1.17%
- COC(=O)c1ccccc1NC(=O)C1CC(=O)N(c2ccc(OC)cc2)C1 (stereo unspecified) — lower, -10.5%
- COc1cccc(N2CC(C(=O)Nc3c(C)cccc3C)CC2=O)c1 (stereo unspecified) — higher, 2.01%
- COc1cccc(NC(=O)Nc2nnc(N3CCCCC3C)s2)c1 (stereo unspecified) — higher, 3.59%
- CCOc1ccccc1Nc1nnc(SCC(=O)Nc2cc(C)on2)s1 — higher, 4.84%
- CCOC(=O)CCCN1CC(O)=C(c2nc3ccccc3s2)C1=N — higher, 17%
- CC(C)n1c(=O)[nH]c2cc(C(=O)Nc3ccccc3)ccc21 — higher, -2.18%
- O=C(N/N=C/c1ccco1)c1ccc(C(=O)N/N=C/c2ccco2)o1 — higher, -1.3%
- COC(=O)c1nn(-c2cccc(Cl)c2)ccc1=O — lower, -3.04%
- O=C(Cc1ccc([N+](=O)[O-])cc1)N/N=C/c1ccco1 — higher, 2.95%

For `CC1Cc2ccccc2N1C(=O)CSc1nnc(-c2ccc(S(=O)(=O)N3CCCC3)cc2)n1C` (stereo unspecified), the inhibition was 97.9% (active).
With `CCCCn1c(=S)[nH]c2cc(S(=O)(=O)N3CCCCC3)ccc21` the inhibition was 96.4% (active).
For `CN(C)CCCNC(=O)/C=C/c1ccc(OCc2c(F)cccc2Cl)cc1`, the inhibition was 89.1% (active).
In the case of `CCC(c1nnnn1Cc1ccco1)N(CCc1ccccc1)Cc1cc2ccc(OC)cc2[nH]c1=O` (stereo unspecified), the inhibition is reported as 85.7% (active).
With `Cc1nc([N+](=O)[O-])nn1C12CC3CC(CC(Br)(C3)C1)C2` the inhibition was 98.2% (active).
In the case of `C/C(Cc1ccccc1)=N\NC(=O)CNC(=O)c1cccc(Br)c1`, the inhibition is reported as 51.4% (active).
For `COc1ccc(C)cc1Nc1nc(-c2c(C)[nH]c3ccccc23)cs1`, the inhibition was 97.8% (active).
With `COc1ccc(-n2c(C)cc(C(=O)CN3C(=O)NC4(CCc5ccccc54)C3=O)c2C)cc1` (stereo unspecified) the inhibition was 98.6% (active).
With `COc1ccc(C(=O)CSc2nnc(NC(=O)C3CC(=O)N(c4cccc(OC)c4)C3)s2)cc1` (stereo unspecified) the inhibition was 56.9% (active).
For `COc1cccc(Nc2nnc(SCC(=O)N3CC(C)OC(C)C3)s2)c1` (stereo unspecified), the inhibition was 51.2% (active).
